Screening data as filed in PubChem BioAssay.
This is a sample that favours compounds with a hit; in the whole collection about 32% have one here.
CYP2C19 act: activators of human cytochrome P450 2C19; P33261; recombinant CYP2C19, luciferin-H EGE luminescence; stronger effect = higher value; 0 = fully inhibited enzyme, 1 = untreated enzyme; activation factor at 5 µM; 96,000 tested, under 10 active; AID 1025;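 active = activation factor of at least 2 at 5 µM in the primary screen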;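 note: 0 = wells with 2.5 mM tranylcypromine and 1 = vehicle-only wells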
Target sequence (P33261 whole entry, looked up): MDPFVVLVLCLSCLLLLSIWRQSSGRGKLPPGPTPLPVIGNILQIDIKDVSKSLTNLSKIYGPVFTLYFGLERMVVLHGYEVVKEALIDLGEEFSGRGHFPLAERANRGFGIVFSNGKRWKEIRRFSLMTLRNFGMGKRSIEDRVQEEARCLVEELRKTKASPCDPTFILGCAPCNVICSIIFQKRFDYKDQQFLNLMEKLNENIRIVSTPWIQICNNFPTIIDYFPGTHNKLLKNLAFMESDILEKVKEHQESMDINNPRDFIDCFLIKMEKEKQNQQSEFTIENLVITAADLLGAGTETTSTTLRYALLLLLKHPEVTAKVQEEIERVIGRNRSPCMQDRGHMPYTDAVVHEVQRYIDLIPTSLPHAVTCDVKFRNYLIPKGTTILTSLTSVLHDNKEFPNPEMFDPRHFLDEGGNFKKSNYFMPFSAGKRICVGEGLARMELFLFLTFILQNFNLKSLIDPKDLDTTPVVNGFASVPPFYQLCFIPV
PostGolgi ctrl: growth of the yeast control strain, post-Golgi counter-screen; efflux-deficient yeast background strain, growth absorbance A615, 16 h; inhibition, % at 10 µM; 98,000 compounds, 5% hits; AID 738
CYP2C9 act: increases human cytochrome P450 2C9 activity. AID 1024. recombinant CYP2C9, luciferin-H conversion, luminescence; stronger effect = higher value; factor 1 = untreated enzyme, 0 = blocked. 96,000 compounds, 1.4% hits. P11712. activation factor at 5 µM;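 active = activation factor of 2 or more for CYP2C9 at a 5 µM dose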;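 note: 0 = sulfaphenazole-blocked wells and 1 = vehicle-only wells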
CYP2C19 inhib: human CYP2C19 inhibition. P33261. CYP2C19 Supersomes, luciferin-H EGE luminescence, 30 min. inhibition, % at 5 µM. 96,000 compounds, 21% hits. AID 778;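 active = CYP2C19 inhibition above a set limit at 5 µM in the primary screen, cut at about 50% in these data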;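 note: plate controls were negative control wells for no effect and 2.5 mM tranylcypromine positive control for full effect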
CYP2C9 inh: blocks human cytochrome P450 2C9; 96,000 compounds, 20% hits; inhibition, % at 5 µM; P11712; CYP2C9 Supersomes, luciferin-H conversion, luminescence;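 active = blocking of liver enzyme CYP2C9 beyond about 50% at 5 µM, limit read from the data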
PostGolgi yeast: growth inhibition of a yeast mutant, post-Golgi transport screen; AID 739; 98,000 compounds, 0.9% hits; inhibition, % at 10 µM; post-Golgi transport phenotypic cell assay;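 note: yeast cells grown in 1536-well plates; yeast grown about 18 h at 30C before absorbance read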
* = called active by the depositor; / = no result given. Cut-off read from the data, not from the text of the source, unless noted: active = inhibition above about 30%; inactive = the rest.

SMILES | CYP2C19 act | PostGolgi ctrl | CYP2C9 act | CYP2C19 inhib | CYP2C9 inh | PostGolgi yeast
Cc1ccc(-c2csc(NC(=O)c3ccno3)n2)cc1 | 0.6 | -3 | 0.3 | 38 | 70* | -4
COc1ccc(NC(=O)CN(C)S(=O)(=O)c2ccc(Cl)cc2)cc1Cl | 0.9 | 8 | 0.9 | 6 | 6 | -6
COc1ccccc1CNC(=O)C1CC(c2ccc([N+](=O)[O-])cc2)=NO1 (configuration not stated) | 0.7 | 0 | 1.2 | 32 | -25 | -4
CCCCn1c(SCC(=O)Nc2cc(NC(=O)c3ccco3)ccc2C)nc2ccccc2c1=O | 0.3 | 9 | 0.3 | 72* | 75* | -6
c1ccc(-n2c(SCc3nc(-c4cccs4)no3)nnc2-c2ccco2)cc1 | 0.6 | 34* | 0.1 | 43 | 92* | -5
Cc1cccc(OCCC(=O)OCC(=O)N2CCc3ccccc32)c1 | 0.5 | 9 | 1.5 | 53* | -45 | 1
COc1ccc(NC(=O)c2ccc(C(=O)c3ccccc3)o2)cc1 | 1 | -1 | 0.6 | 4 | 38 | 22
C=CCNc1oc(/C=C/c2ccccc2)nc1C#N | 0.3 | 29 | 0.3 | 68* | 74* | 0
Cc1c(C(=O)NCc2ccccc2)c(-c2ccccc2)nn1-c1ccccc1 | 0.6 | 15 | 0.7 | 43 | 34 | -7
O=S(=O)(/C=C/c1ccccc1)N1CCN(c2ccccc2)CC1 | 0.7 | -8 | 1.1 | 30 | -13 | 3
Cc1cc(C)c(NC(=O)CN2CCN3CCCC3C2)c(C)c1 (configuration not stated) | 1 | 2 | 1.1 | 0 | -10 | -6
CCN1CCN(C(=O)CN(C)S(=O)(=O)c2ccc(OC)c(C)c2)CC1 | 1 | -6 | 1.6 | -2 | -62 | -9
Cc1ccc(NC(=O)C2COc3ccccc3O2)nc1 (configuration not stated) | 0.1 | 1 | 0.7 | 90* | 30 | -7
CCn1c(SCC(=O)Nc2ccccc2OC)nc2ccccc2c1=O | 0.4 | 26 | 0.1 | 61* | 86* | -10
C=C(C)CC(NCc1ccco1)c1ccc(OC)cc1 (configuration not stated) | 0.8 | 10 | 0.9 | 24 | 6 | 31*
O=C(Nc1cccnc1)C1CCCN(S(=O)(=O)c2cccc3nsnc23)C1 (configuration not stated) | 0.3 | 0 | 0.3 | 69* | 70* | 2
CC(/C=C/c1ccc2c(c1)OCO2)=N\NC(=O)c1cccc([N+](=O)[O-])c1 | 1 | -3 | 0.9 | 0 | 9 | 1
Cn1c(SCC(=O)OCC(=O)c2ccccc2)nnc1-c1cccs1 | 0.7 | 1 | 0.8 | 27 | 21 | 7
CC(C)(C)c1ccc(C(=O)Nc2nonc2-c2nc3ccccc3[nH]2)cc1 | 0.9 | 6 | 0.9 | 14 | 10 | -5
CS(=O)(=O)Nc1cccc2cccnc12 | 1 | 4 | 2.4* | 5 | -136 | -2
O=C1CC(c2ccccc2)CN1S(=O)(=O)c1ccccc1 (configuration not stated) | 0 | -9 | 2.5* | 99* | -152 | -6
COC(=O)c1ccc(COC(=O)c2ccc(-n3cnnn3)cc2)o1 | 0.9 | 6 | 0.4 | 14 | 64* | 27
CC1CCN(c2oc(Cc3cccc4ccccc34)nc2C#N)CC1 | 0.1 | 18 | 0.2 | 93* | 76* | -6
O=C(Nc1ccc2c(c1)OCCO2)C1CCCN(S(=O)(=O)c2cccc3nsnc23)C1 (configuration not stated) | 0.7 | 10 | 0.6 | 32 | 42 | 17
COc1cccc(C(=O)Nc2ccc(C(=O)O)cc2)c1 | 0.7 | -4 | 1 | 29 | 0 | 5
SMILES | CYP2C19 act | PostGolgi ctrl | CYP2C9 act | CYP2C19 inhib | CYP2C9 inh | PostGolgi yeast
CCOC(=O)c1[nH]c(C)c(C(=O)N2CCN(C(=O)OCC)CC2)c1CC | 1 | 11 | 0.9 | 1 | 10 | -7
O=C(/C=C\NCC(=O)c1ccccc1)c1ccc(F)cc1 | 0.4 | -4 | 1.1 | 56* | -5 | 17
CCn1c(=O)[nH]c2cc(C(=O)N3CCN(c4ccccc4)CC3)ccc2c1=O | 1 | 5 | 0.9 | -4 | 15 | 36*
COc1ccccc1CNC(=O)C(NS(=O)(=O)c1ccc2c(c1)oc(=O)n2C)C(C)C (configuration not stated) | 0.9 | 0 | 0.9 | 12 | 6 | -1
CN(C)S(=O)(=O)c1ccc(C(=O)N2CCC(c3nc4ccccc4o3)CC2)cc1 | 1 | 11 | 0.9 | 0 | 14 | 2
Cc1c(-c2nc(N)nc(Nc3ccccc3F)n2)oc2ccccc12 | 0.9 | 35* | 0.6 | 7 | 38 | 13
CC(=O)Nc1ccc(S(=O)(=O)Nc2ccc(NC(=O)c3ccco3)cc2)cc1 | 1 | -10 | 0.8 | -1 | 20 | 10
